# In the supplement of paper PMC6555819:
# How the values were obtained:
# Assay in all cases: PBM binding z-score (relative to random genomic background probes); higher = stronger binding; sequences stand for … in GC…GCGATTGACAGCGTAGAATGAAGG
# [1] = tested on: FXR:RXRa (NR concentration 270 nM, RXRa partner concentration 90 nM)
# Method in brief: (§1)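 Antibodies against each partner of ligand-free nuclear receptor dimers (one per run) detected binding on custom Agilent 4×180K protein-binding microarrays after 1 h incubation. The double-stranded probes had 34-nt variable regions carrying direct-repeat seeds, single-nucleotide variants, half-site ablations and random human genomic background sequences. Binding z-scores, from regression-normalized fluorescence, use the random background probes as reference.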
# [2] = tested on: LXRa:RXRa (NR concentration 270 nM, RXRa partner concentration 90 nM)
# Method in brief: as §1
# [3] = tested on: LXRa homodimer (NR concentration 270 nM)
# Method in brief: as §1
# [4] = tested on: LXRb:RXRa (NR concentration 270 nM, RXRa partner concentration 90 nM)
# Method in brief: as §1
# [5] = tested on: LXRb homodimer (NR concentration 270 nM)
# Method in brief: as §1
# [6] = tested on: PPARa:RXRa (NR concentration 270 nM, RXRa partner concentration 90 nM)
# Method in brief: as §1
# [7] = tested on: PPARg:RXRa (NR concentration 180 nM, RXRa partner concentration 90 nM)
# Method in brief: as §1
# [8] = tested on: PPARg:RXRa 270nM:90nM, anti-RXR (NR concentration 270 nM, RXRa partner concentration 90 nM)
# Method in brief: as §1
# [9] = tested on: PPARg:RXRa 30nM:10nM, anti-RXR (NR concentration 30 nM, RXRa partner concentration 10 nM)
# Method in brief: as §1
# [10] = tested on: PPARg:RXRa 90nM:30nM, anti-RXR (NR concentration 90 nM, RXRa partner concentration 30 nM)
# Method in brief: as §1
# [11] = tested on: PPARg:RXRa DBDmut IVT, anti-RXR (DBD mutation: RXRa K156A/R161A, NR concentration 270 nM, RXRa partner concentration 90 nM)
# Method in brief: as §1
# [12] = tested on: PPARg:RXRa IVT, anti-PPARg (NR concentration 270 nM, RXRa partner concentration 90 nM)
# Method in brief: as §1
# [13] = tested on: PPARg DBDmut:RXRa IVT, anti-PPARg (DBD mutation: PPARg1 K132A/R137A, NR concentration 270 nM, RXRa partner concentration 90 nM)
# Method in brief: as §1
# [14] = tested on: PPARg DBDmut IVT, anti-PPARg (DBD mutation: PPARg1 K132A/R137A, NR concentration 270 nM)
# Method in brief: as §1
# [15] = tested on: PPARg homodimer (NR concentration 180 nM)
# Method in brief: as §1
# [16] = tested on: PXR:RXRa (NR concentration 270 nM, RXRa partner concentration 90 nM)
# Method in brief: as §1
# [17] = tested on: PXR homodimer (NR concentration 270 nM)
# Method in brief: as §1
# [18] = tested on: RARa:RXR (NR concentration 270 nM, RXRa partner concentration 90 nM)
# Method in brief: as §1
# [19] = tested on: RARa homodimer (NR concentration 270 nM)
# Method in brief: as §1
# [20] = tested on: RARb:RXRa (NR concentration 270 nM, RXRa partner concentration 90 nM)
# Method in brief: as §1
Sequence,PBM binding z-score [1],PBM binding z-score [2],PBM binding z-score [3],PBM binding z-score [4],PBM binding z-score [5],PBM binding z-score [6],PBM binding z-score [7],PBM binding z-score [8],PBM binding z-score [9],PBM binding z-score [10],PBM binding z-score [11],PBM binding z-score [12],PBM binding z-score [13],PBM binding z-score [14],PBM binding z-score [15],PBM binding z-score [16],PBM binding z-score [17],PBM binding z-score [18],PBM binding z-score [19],PBM binding z-score [20]
ATCTCTAGGTACAGATAGTTCAGTGAATGCAAAT,0.079,0.141,0.396,0.242,0.548,0.12,0.349,0.108,0.29,0.33,-0.154,0.347,1.38,1.2,0.865,0.698,1.5,0.218,0.726,0.832
CCTCGGAGGACAACAGGAGGTCAGAGTTGCCAGA,1.11,2.05,2.59,1.57,-0.486,2.02,0.634,0.674,-0.404,0.264,-0.0815,0.313,-0.9,-1.99,2.15,2.36,1.11,2.64,0.759,2.83
CCTAGCAGGCGAATCTGGGTCACTCAAGGCTTGA,0.211,0.262,-0.449,0.236,-0.934,3.11,2.47,2.62,-0.139,1.64,4.47,5.39,-1.46,-1.28,0.225,0.221,-0.605,1.13,-0.282,0.812
CAAACTAGGTCACGAAAGGTCCAAGTCGAATGAC,4.78,3.96,0.544,2.73,0.334,5.45,8.99,7.44,4.78,7.28,8.4,9.01,1.98,0.788,2.59,3.32,0.339,3.32,1,4.51
AGAAAGAGGTTAAGATCAGGGAAACAGAATACAT,2.5,2.43,0.396,2.31,0.766,3.66,2.06,1.89,1.05,1.34,1.12,1.52,1.97,0.819,1.02,1.37,0.655,1.89,0.728,2.4
TCTAGGTGGTCACGGAGGTCACACACGACGGGTA,3.81,3.68,2.06,3.28,0.0895,4.01,3.58,4.2,3.06,3.96,1.88,4.12,0.705,0.508,2.75,4.44,0.948,4.51,1.02,3.84
GTACCAATGTGAATAGGTCGTTGATGAGTAGGCG,-0.0565,-0.171,-0.443,-0.196,-0.467,0.275,0.47,-0.162,-0.118,-0.255,-0.469,-0.105,-0.359,0.0422,0.0773,-0.176,-0.211,0.0838,0.262,0.00696
ACAGACAGGTCATGAAGGTAACTCAGGCTATCAT,5.65,4.39,0.927,3.31,0.862,4.77,3.76,3.6,1.23,2.19,1.59,2.7,1.81,1.12,1.73,2.95,0.934,3.74,0.881,3.9
ATCTCTCGGTAAAGTTCAGTGAAAGATCGATAGA,1.03,1.46,1.39,1.3,1.34,1.6,1.08,2.68,1.12,2.32,0.0239,0.915,0.801,1.45,1.63,2.11,1.75,1.59,1.08,2.84
TGTCAAAGTACAAAGGTAACGTAAGTATCCACAC,0.237,0.465,-0.185,0.542,-0.294,1.67,3.64,4.32,1.97,3.96,-0.385,2.33,1.2,1.03,0.0149,0.587,-0.194,1.04,0.713,1.67
GGAGCGAGGGCAAGTTGATAGCAGAGTTTGATGG,0.394,0.0427,-0.544,0.219,-0.594,0.728,0.238,0.276,-0.604,-0.121,0.723,0.346,-0.895,-0.911,0.261,0.533,0.345,0.395,-0.343,2.56
TTACTAAGGTGAAGGTCGTTGATCCCTCTGTAGA,3.06,2.12,0.0636,2.08,-0.257,3.76,5.8,6.91,5.91,7.51,3.98,4.68,1.15,0.702,1.39,1.84,0.493,2.6,0.0273,2.58
ATATGTAGGTTATCGTGTCATTCAGTTTGCGCAT,0.97,1.3,0.641,1.5,0.855,3.55,5.76,5.11,2.48,4.38,7.74,7.44,2.49,2.15,1.76,1.17,0.812,1.16,0.933,1.32
CAAACTAGGTTACGAAAGGTCAAAGTCGAATGAC,5.93,8.59,8.28,7.69,2.88,6.1,8.03,7.02,4.81,6.47,7.07,7.68,2.53,2.93,4.81,6.22,1.73,6.69,3.24,4.82
